Results published in PubChem BioAssay AID463173 (ICCB-Longwood Screening Facility, Harvard Medical School, 2010).
The whole screen tested about 52,000 compounds, of which about 1,700 (3.3%) were called active. No stated cut-off is given here; in the data, active means survival mostly below about 52% (no sharp cut-off); inactive means mostly above about 56%. The sample as a whole holds a higher share of actives than the screen did.

Each compound was assayed on Wild type (assay: S. aureus survival, RN4220 and DeltatarO strains – OD600, teichoic acid synthesis inhibitors, primary screen (AID 463173)). Conditions: S. aureus RN4220 wild type/DeltatarO growth, OD600, 18 h, stronger effect = lower value, screened at 18.75 µg/mL (by protocol).

Row | Structure (SMILES) | survival
1 | CC1CCCCN1C(=O)CSc1nc(C2CC2)nc2ccccc12 (stereo unspecified) | 110% (inactive)
2 | Cc1ccc(NC(=O)CN2C(=O)C(c3ccc(F)cc3)=NC2(C)C)c(C)c1 | 85% (inactive)
3 | Cc1ccc(Nc2c(-c3ccc(C)o3)nc3cccc(C)n23)cc1 | 21% (active)
4 | COc1ccc(Cn2c(CNS(=O)(=O)c3ccc(C)c(C)c3)nc3cccnc32)cc1 | -1% (active)
5 | COc1cccc(CNC(=O)Cc2c(C(=O)O)c(C)cn2C)c1 | 0% (active)
6 | Cc1ccnc(N2CCC(C(=O)NCc3ccc(F)cc3)CC2)n1 | 105% (inactive)
7 | COC(=O)c1c(C)oc2ccc(N(C(=O)c3ccncc3)S(=O)(=O)c3cc(C)c(C)cc3C)cc12 | 77% (inactive)
8 | COc1ccc(-n2ncc3c(NC4CCCC4)ncnc32)cc1 | 129% (inactive)
9 | Cc1sc2ncn(CC(=O)Nc3cccc(C(F)(F)F)c3)c(=O)c2c1S(=O)(=O)N1CCN(C)CC1 | 75% (inactive)
10 | Cc1ccc(-c2nc(NC(=O)CSc3cc(C)c4ccccc4n3)ns2)cc1 | 71% (inactive)
11 | CCc1ccccc1NC(=O)Cn1c(=O)ccc2cc(S(=O)(=O)N3CCCC3)ccc21 | 64% (inactive)
12 | Fc1ccc([C@@H]2Nc3ccccc3[C@@H]3C=CC[C@@H]32)cc1 | 88% (inactive)
13 | O=C(Nc1cccc(C(=O)N2CCCCC2)c1)c1nsc2ccccc12 | 65% (inactive)
14 | CCCCc1c(C)nc2c(-c3ccc(Cl)cc3)c(C)[nH]n2c1=O | -13% (active)
15 | CC1=C(C(=O)Nc2cc(Cl)ccc2C)C(c2sccc2C)n2ncnc2N1 (stereo unspecified) | 47% (inactive)
16 | O=C(NCC1(c2ccccc2)CCCC1)C(=O)Nc1cccc(Br)c1 | 96% (inactive)
17 | Cn1ncc(Cl)c1C(=O)O | 95% (inactive)
18 | Cc1ccc(NC(=O)CSc2nnc3nc(C)cc(C)n23)cc1 | 73% (inactive)
19 | COc1ccc(N2CCN(C(=O)Cc3c(C(=O)O)c(C)cn3C)CC2)cc1 | 14% (active)
20 | Cc1noc(C)c1S(=O)(=O)NCCc1csc2nc(-c3ccc(Cl)cc3)nn12 | 72% (inactive)
21 | CCN1CCN(C(=O)Cn2ncc3c4ccccc4n(Cc4c(C)cc(C)cc4C)c3c2=O)CC1 | 126% (inactive)
22 | COc1ccc(C)cc1NC(=O)c1cc2c(s1)-c1ccccc1SC2 | 46% (inactive)
23 | CC(Oc1ccccc1)C(=O)Nc1ccc(C(=O)OCc2cc(=O)n3ccsc3n2)cc1 (stereo unspecified) | 72% (inactive)
24 | Cc1ccc(CNC(=O)c2ccc(CSCc3ccc(Cl)cc3)o2)cc1 | 85% (inactive)
25 | COc1ccc(NC(=O)N2CCc3c([nH]c4ccc(OC)cc34)C2c2ccc(OC)cc2)cc1 (stereo unspecified) | 93% (inactive)
26 | Cn1cc(-c2cc3n(n2)CCC(=O)N3CCCC(=O)NCc2ccccc2)c2ccccc21 | 76% (inactive)
